# In PubChem BioAssay (Tox21):
# A number with no mark means an inactive call. Inconclusive results are not listed. Entries that show only a call come without a potency. Activity calls are given as the source filed them. Unless noted, calls come from the whole dose curve; as a rule, active = well fitted curve in the direction sought with a large enough effect in the repeat runs; inconclusive = weak or mixed curves; inactive = no such curve, though single readings can be large; an effect the other way counts as inactive or inconclusive. Positions of bridges follow the written chain, without caps; N, C: chain ends. Non-standard residues stand in square brackets, D forms with d. Residues, ends and D or L forms follow the SMILES beside them. hArg = N=C(N)NCCCC[C@H](N)C(=O)O; Mpa = O=C(O)CCS
# Key:
# [1] = qHTS assay for small molecule agonists of the p53 signaling pathway (AID 651631; calls by dose curve; note: nearly all actives have a fitted effect of over 15% in size)
# Summary of the method: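 Quantitative high-throughput format: 4,000 p53RE-bla HCT-116 cells/well, 5 h pre-incubation, 16 h compound exposure at 37 °C, 2 h room-temperature substrate step, fluorescence intensity measured.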
# [2] = qHTS assay for small molecules that induce genotoxicity in human embryonic kidney cells expressing luciferase-tagged ATAD5 (AID 651632); note: nearly all actives have a fitted effect of over 15% in size
# Summary of the method: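 A rise in luciferase signal from ATAD5-tagged HEK293T cells marks genetic stress. Cells were exposed to compounds for 16 hr at 37C, 5% CO2, then luciferase was quantified after a 30 min room-temperature incubation with Amplite.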
# [3] = qHTS assay for small molecules that induce genotoxicity in human embryonic kidney cells expressing luciferase-tagged ATAD5 - cell viability (AID 651634; calls by dose curve; note: nearly all actives have a fitted effect of over 25% in size)
# Summary of the method: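 Cytotoxicity counter-readout: after 15.5 hr compound treatment at 37C, live-cell protease activity in ATAD5-luciferase HEK293T cells measured by CellTiter-Fluor fluorescence, 30 min development at 37C.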
# [4] = qHTS assay for small molecule disruptors of the mitochondrial membrane potential - cell viability (AID 720634; calls by dose curve;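 note: human HepG2 liver cancer cells; series mostly up to about 83 µM; nearly all actives have a fitted effect of over 20% in size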)
# Summary of the method: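 Cytotoxicity was quantified from ATP content by CellTiter-Glo luminescence in the same wells as the MMP dye read-out. HepG2 (2,000 cells/well) were plated overnight and exposed to compounds for 1 hr at 37 C.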
# [5] = qHTS assay for small molecule disruptors of the mitochondrial membrane potential (AID 720635); note: potency is the fitted concentration of half-maximal effect
# Summary of the method: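 Mitochondrial membrane potential tracked with Mito-MPS dye, red aggregates (ex 540/em 590 nm) against green monomers (ex 490/em 535 nm). Compound treatment 1 hr at 37C, dye 30 min in HepG2.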
# [6] = qHTS assay to test for compound auto fluorescence at 590 nm (red) in HepG2 cells (AID 720674)
# Summary of the method: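 Red autofluorescence (Ex/Em 540/590 nm, Rose Bengal sodium equivalents) was measured in HepG2 cells, 2,000 per well in MEM plus 10% FBS, plated overnight at 37 C. Readings were taken 1 hr after adding 23 nL compound or DMSO, at 37 C and 5% CO2.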
# [7] = qHTS assay to test for compound auto fluorescence at 535 nm (green) in HepG2 cells (AID 720675)
# [8] = qHTS assay to test for compound auto fluorescence at 460 nm (blue) in HEK293 cells (AID 720678)
# Summary of the method: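 After cell attachment (4-5 hr, 37C), compounds were pinned onto HEK293 monolayers in 10% dialyzed FBS medium. The blue channel (405/460 nm) was read following overnight culture. Equivalency was calculated against triamterene.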
# [9] = qHTS assay to test for compound auto fluorescence at 590 nm (red) in HEK293 cells (AID 720679)
# Summary of the method: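 Plates of HEK293 cells (10% dialyzed FBS) are treated with 23 nL compound or DMSO vehicle after a 4-5 hr attachment period, incubated overnight at 37C, and read for red fluorescence at 540/590nm.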
# [10] = qHTS assay for small molecule agonists of the p53 signaling pathway - cell viability (AID 651633; calls by dose curve;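 note: p53RE-bla HCT reporter cells with a stable beta-lactamase p53 reporter; series mostly up to about 83 µM; nearly all actives have a fitted effect of over 30% in size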)
# Summary of the method: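 Viability counter-read: CellTiter-Glo luminescence (30 min, room temperature) in the same p53RE-bla plates. These plates had been exposed to compounds for 16 h at 37 C.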
Structure (SMILES),outcome [1],outcome [2],Potency [3],outcome [4],Potency [5],outcome [6],outcome [7],outcome [8],outcome [9],outcome [10],"fluorescence, relative to Rose Bengal [6]","fluorescence, % of fluorescein control [7]","fluorescence, % of triamterene [8]","fluorescence, % of fluorescent control [9]"
N#CCC(=O)NN,inactive,inactive,inactive,inactive,inactive,inactive,inactive,inactive,inactive,–,–,–,–,–
C=C(C)[C@@H]1CC=C(C)CC1,inactive,inactive,–,–,–,inactive,inactive,inactive,inactive,inactive,–,–,–,–
CC(=O)CCc1ccc(OC(C)=O)cc1,inactive,inactive,inactive,inactive,inactive,inactive,inactive,inactive,inactive,–,–,–,–,–
CC1(C)Cc2cccc(N)c2O1,inactive,inactive,inactive,inactive,inactive,inactive,inactive,inactive,inactive,–,–,–,–,–
CC(=O)OCC(=O)Nc1cc(C#N)cc(NC(=O)COC(C)=O)c1Cl,inactive,inactive,inactive,inactive,inactive,inactive,inactive,inactive,inactive,–,–,–,–,–
COC(C)(OC)OC,inactive,inactive,inactive,inactive,–,inactive,inactive,inactive,inactive,–,–,–,–,–
COS(=O)(=O)O,inactive,inactive,inactive,–,inactive,inactive,inactive,inactive,inactive,–,–,–,–,–
CC(=O)CC(=O)OC(C)(C)C,inactive,inactive,inactive,inactive,inactive,inactive,inactive,inactive,inactive,–,–,–,–,–
CC1=NN(c2ccc(S(=O)(=O)O)cc2)C(=O)C1,inactive,inactive,inactive,inactive,inactive,inactive,inactive,inactive,inactive,–,–,–,–,–
N[C@@H](CSCCCO)C(=O)O,inactive,inactive,inactive,inactive,inactive,inactive,inactive,inactive,inactive,–,–,–,–,–
CC(=O)OC1CCCCC1C(C)(C)C (centres undefined),inactive,inactive,inactive,inactive,inactive,inactive,inactive,inactive,inactive,–,–,–,–,–
CC(Oc1cc(Cl)ccc1Cl)C(=O)O (centres undefined),inactive,inactive,inactive,inactive,–,inactive,inactive,inactive,inactive,–,–,–,–,–
CCCCCCCCCCCCCCC(=O)NC(CO)CCCCCCCCCCCCCC (centres undefined),inactive,inactive,inactive,inactive,–,inactive,inactive,inactive,inactive,–,–,–,–,–
CCOCCOCC,inactive,inactive,inactive,inactive,–,inactive,inactive,inactive,inactive,–,–,–,–,–
CCC[C@@H]1C[C@@H](C(=O)N[C@@H]([C@H]2O[C@H](SC)[C@H](O)[C@@H](O)[C@H]2O)[C@@H](C)O)N(C)C1,inactive,inactive,–,inactive,–,inactive,inactive,inactive,inactive,–,–,–,–,–
CCCc1ccc(O)cc1,inactive,inactive,–,inactive,54.5 µM (active),inactive,inactive,inactive,inactive,inactive,–,–,–,–
CCCCCCCCCCCCCCCCCCOCCO,inactive,inactive,inactive,inactive,inactive,–,–,–,–,–,0.105% [at 18.6 µM],0.0331% [at 18.6 µM],-0.176% [at 18.6 µM],-0.175% [at 18.6 µM]
CC(C)(C)NC[C@H](O)COc1cccc2c1CCCC2=O,inactive,inactive,inactive,–,inactive,–,–,–,–,–,-0.105% [at 18.6 µM],0.0562% [at 18.6 µM],0.103% [at 18.6 µM],0.133% [at 18.6 µM]
CC(=O)C1C(=O)C=C(C)OC1=O (centres undefined),inactive,inactive,–,inactive,–,inactive,inactive,inactive,inactive,inactive,–,–,–,–
CCCCC1CCC(O)CC1 (centres undefined),inactive,inactive,–,inactive,inactive,inactive,inactive,inactive,inactive,inactive,–,–,–,–
C/C(CC(C)C)=N\O,inactive,inactive,inactive,–,inactive,inactive,inactive,inactive,inactive,–,–,–,–,–
c1ccc2cnccc2c1,inactive,inactive,–,inactive,inactive,inactive,inactive,inactive,inactive,inactive,–,–,–,–
OC[C@@H](O)C(O)[C@@H](O)CO (some centres undefined),inactive,–,inactive,inactive,–,inactive,inactive,inactive,inactive,inactive,–,–,–,–
CC(O)COC(C)(C)C (centres undefined),inactive,–,inactive,inactive,–,inactive,inactive,inactive,inactive,inactive,–,–,–,–
CCO,inactive,–,inactive,–,–,inactive,inactive,inactive,inactive,inactive,–,–,–,–
NC(=O)[C@@H]1CSSCCC(=O)N[C@@H](CCCCN=C(N)N)C(=O)NCC(=O)N[C@@H](CC(=O)O)C(=O)N[C@@H](Cc2c[nH]c3ccccc23)C(=O)N2CCC[C@H]2C(=O)N1 ([Mpa][hArg]GDWPC-NH2; disulfide 1-7),inactive,–,inactive,inactive,inactive,inactive,inactive,inactive,inactive,inactive,–,–,–,–
Cc1ccc2c(c1)C(=O)c1ccccc1C2=O,inactive,–,inactive,–,6.09 µM (active),inactive,inactive,inactive,inactive,–,–,–,–,–
CC1CCc2c(N3CCC(O)CC3)c(F)cc3c(=O)c(C(=O)O)cn1c23 (centres undefined),inactive,–,inactive,–,–,inactive,inactive,inactive,inactive,inactive,–,–,–,–
N#Cc1cscn1,inactive,–,inactive,inactive,inactive,inactive,inactive,inactive,inactive,inactive,–,–,–,–
CCCCSCCCC,inactive,–,inactive,–,inactive,inactive,inactive,inactive,inactive,inactive,–,–,–,–
